This note sets out measurements from PubChem BioAssay (NCATS).

For experiment [1] the following is noted: Ebola virus entry assay, green fluorescence channel.
For experiment [2] the following is noted: Ebola virus entry assay, blue channel fluorescence.
The nature of experiment [3]: qHTS profiling of the MIPE4 collection as inhibitors of Plasmodium falciparum (3D7) proliferation (AID 743344).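 Note: scaled between DMSO vehicle wells and 0.29 µM artemisinin as full inhibition.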 The note with it: P. falciparum 3D7 in erythrocytes, SYBR Green DNA fluorescence, 72 h; at 28.5 µM (top of the series) unless noted. The method in brief:
(§1)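 Parasite DNA was quantified by SYBR Green I fluorescence (ex 485, em 535 nm) after overnight lysis in saponin/Triton buffer at room temperature. Cultures at 0.3% parasitemia and 2.5% hematocrit were first exposed to compound for 72 h at 37 C; signals were normalised to artemisinin (0.29 uM) and vehicle wells.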

Experiment [4] is described as follows: qHTS profiling of the MIPE4 collection as inhibitors of Plasmodium falciparum (DD2) proliferation (AID 743345). To be noted: P. falciparum Dd2 in erythrocytes, SYBR Green DNA, 72 h; at 28.5 µM (top of the series) unless noted. The method in brief: as §1
Background: In qHTS, concentration-response curves come from the screen itself.

Experiment [5] can be described thus: qHTS profiling of the MIPE4 collection as inhibitors of Plasmodium falciparum (DD2) proliferation (Rep 2) (AID 743346). To be noted: P. falciparum Dd2 in erythrocytes, SYBR Green DNA, 72 h; at 28.5 µM (top of the series) unless noted. The method in brief: as §1
Experiment [6] in a line: qHTS profiling of the MIPE4 collection as inhibitors of Plasmodium falciparum (HB3) proliferation (AID 743347).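 Note: plate controls were DMSO vehicle wells for no effect and artemisinin wells for full effect.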 To be noted: P. falciparum HB3 in erythrocytes, SYBR Green DNA, 72 h; at 28.5 µM (top of the series) unless noted. Summed up:
as §1

For part of these data: Measured potencies and affinities stand elsewhere. Active and inactive are the calls of the source. The rule behind the calls is not given here.
Throughout, for efficacy: 0% is about no effect.

Consider `Cc1ccc(O)c2ncccc12`, for which, in experiment [1], the efficacy is 17.9% (inactive). Besides, in experiment [2], the compound was classed as inactive.

`CC[N+](CC)(CCNC(=O)C(=O)NCC[N+](CC)(CC)Cc1ccccc1Cl)Cc1ccccc1Cl`: the efficacy in experiment [1] was -9.71% (inactive). Also, the compound was classed as inactive in experiment [2].

Regarding `CCCc1c(OCCCCc2nn[nH]n2)ccc(C(C)=O)c1O`, the efficacy in experiment [1] is 28.7% (inactive). For the same compound, the outcome in experiment [2] was inactive.

Turning to `O=C(O)c1c(O)c(-c2ccccc2)nc2ccccc12`, the efficacy in experiment [1] was 18% (inactive). The outcome in experiment [2] was inactive.

As to `CC(=O)Nc1ccc(OCC(O)CNC(C)C)cc1` (configuration not stated), the efficacy in experiment [1] is -28.6% (inactive). Moreover, the compound was called inactive in experiment [2].

As for `NCCCC[C@H](N[C@@H](CCc1ccccc1)C(=O)O)C(=O)N1CCC[C@H]1C(=O)O`, the efficacy in experiment [1] was -19.4% (inactive). In addition, in experiment [2], the compound was called inactive.

As for `Cc1cc(O)c2ccccc2c1O`, the efficacy in experiment [1] was 13.4% (inactive). In addition, the result in experiment [2] was inactive.

Regarding `COc1cc(C(=O)NC2CCCNC2)cc(OC)c1OC` (configuration not stated), the efficacy in experiment [1] was -16% (inactive). For the same compound, the call in experiment [2] was inactive.

Consider `NS(=O)(=O)c1cc(C(=O)NN2C[C@H]3[C@H]4CCC(C4)[C@H]3C2)ccc1Cl`, for which the efficacy in experiment [1] is -15.5% (inactive). Also, the compound was called inactive in experiment [2].

In the case of `CC(=O)[C@H]1CC[C@H]2[C@@H]3C[C@H](C)C4=CC(=O)CC[C@]4(C)[C@H]3[C@@H](O)C[C@]12C`, in experiment [1], the efficacy is -17.9% (inactive). Besides, the compound was classed as inactive in experiment [2].

For the compound `CCOc1ccccc1OCC1CNCCO1` (configuration not stated), the efficacy in experiment [1] was 47.7% (inactive). Further, in experiment [2], the compound was called inactive.

Broadly, the AC50 is the concentration at which the activity in the assay is half-maximal. As to `CNCCCCOc1ccccc1Cc1ccccc1`, the efficacy in experiment [1] was 68.3% (inactive). For the same compound, in experiment [2], the AC50 was 5.62 µM (active).

For the compound `Cc1ccc2ccc(Cl)cc2n1`, the efficacy in experiment [1] was 18.4% (inactive). For the same compound, the outcome in experiment [2] was inactive.

For the compound `CC(COc1ccccc1)NN` (configuration not stated), the efficacy in experiment [1] was -13% (inactive). For the same compound, in experiment [2], the result was inactive.

On to `CC(=O)OCC(=O)[C@@]1(OC(C)=O)[C@@H](C)C[C@H]2[C@@H]3C[C@H](F)C4=CC(=O)C=C[C@]4(C)[C@@]3(F)[C@@H](O)C[C@@]21C`, for which the efficacy in experiment [1] was 58.7% (inactive). For the same compound, in experiment [2], the compound was classed as inactive.

For the compound `CC(=O)OCC(=O)[C@@]1(O)[C@H](C)C[C@H]2[C@@H]3CCC4=CC(=O)C=C[C@]4(C)[C@@]3(F)[C@@H](O)C[C@@]21C`, in experiment [1], the efficacy is 26.4% (inactive). Besides, the compound was classed as inactive in experiment [2].

As for `COc1ccc(S(=O)(=O)Nc2nnc(CC(C)C)s2)cc1`, the efficacy in experiment [1] was -19% (inactive). For the same compound, the compound was called inactive in experiment [2].

`O=C(O)Cn1c(=O)n(Cc2ccc(Br)cc2F)c(=O)c2ccc(Cl)cc21`: the efficacy in experiment [1] was -18.1% (inactive). Further, in experiment [2], the outcome was inactive.

As for `O=C(Oc1ccccc1C(=O)O)c1ccccc1O`, in experiment [1], the efficacy was 10% (inactive). The call in experiment [2] was inactive.

Consider `O=C(Oc1ccccc1)c1ccccc1O`, for which the efficacy in experiment [1] is -17.4% (inactive). For the same compound, the compound was called inactive in experiment [2].

As for `COC(=O)C1=C(C)NC(C)=C(C(=O)OCCc2ccc(N3CCN(C(c4ccccc4)c4ccccc4)CC3)cc2)C1c1cccc([N+](=O)[O-])c1` (configuration not stated), the efficacy in experiment [1] was -12.1% (inactive). In addition, the outcome in experiment [2] was inactive.

For `CCO/C([O-])=N/c1c[n+](N2CCOCC2)no1`, the efficacy in experiment [1] is -25.2% (inactive). For the same compound, the call in experiment [2] was inactive.

Take `CCCCOC(=O)c1ccc(O)cc1`: the efficacy in experiment [1] was -26.2% (inactive). For the same compound, in experiment [2], the compound was called inactive.

For `CC(=O)NO`, in experiment [1], the efficacy is -14.2% (inactive). Further, in experiment [2], the outcome was inactive.

On to `COc1ccc(NS(=O)(=O)c2ccc(N)cc2)nn1`, for which, in experiment [1], the efficacy was 8.59% (inactive). Also, in experiment [2], the result was inactive.

On to `O=C(O)Cn1cnnn1`, for which the efficacy in experiment [1] was 14.2% (inactive). For the same compound, the compound was classed as inactive in experiment [2].

Regarding `FC(F)(F)c1ccccc1-n1ccnc1`, the efficacy in experiment [1] is 12.1% (inactive). In experiment [2], the result was inactive.

For the compound `COCCOC(=O)C1=C(C)NC(C)=C(C(=O)OC(C)C)C1c1cccc([N+](=O)[O-])c1` (configuration not stated), the efficacy in experiment [1] was 27.1% (inactive). In addition, the outcome in experiment [2] was inactive.

As for `CC1(C)C(C=C(Cl)Cl)C1C(=O)OC(C#N)c1cccc(Oc2ccccc2)c1` (configuration not stated), the efficacy in experiment [1] was -14.1% (inactive). For the same compound, the call in experiment [2] was inactive.

As to `Clc1cccc(C(c2ccc3nc[nH]c3c2)n2ccnc2)c1` (configuration not stated), the efficacy in experiment [1] was -19.4% (inactive). For the same compound, the result in experiment [2] was inactive.

Consider `CN1CCN(CC(=O)N2c3ccccc3C(=O)Nc3cccnc32)CC1`, for which, in experiment [1], the efficacy was -20.7% (inactive). Further, the compound was called inactive in experiment [2].

With `CC(C)NCC(O)c1cc(O)cc(O)c1` (configuration not stated), the efficacy in experiment [1] was 56.8% (inactive). Further, the result in experiment [2] was inactive.

In the case of `O=C(OCCN1CCOCC1)c1cccnc1Nc1cccc(C(F)(F)F)c1`, the efficacy in experiment [1] is -15.5% (inactive). For the same compound, in experiment [2], the call was inactive.

In the case of `COc1cc(/C=C/C(=O)O[C@H]2CC[C@]34C[C@]35CC[C@]3(C)[C@@H]([C@H](C)CCC=C(C)C)CC[C@@]3(C)[C@@H]5CC[C@H]4C2(C)C)ccc1O`, the efficacy in experiment [1] was -25.4% (inactive). Besides, the outcome in experiment [2] was inactive.

Take `O=C1OC(CN2CCOCC2)CN1/N=C/c1ccc([N+](=O)[O-])o1` (configuration not stated): the efficacy in experiment [1] is 29.1% (inactive). The compound was called inactive in experiment [2].

As to `Cc1cccc(C(=O)O)c1O`, in experiment [1], the efficacy was 15.1% (inactive). The result in experiment [2] was inactive.

Regarding `CCCCCCCC(=O)OCC(COC(=O)CCCCCCC)OC(=O)CCCCCCC`, the efficacy in experiment [1] is 8.07% (inactive). Further, the compound was called inactive in experiment [2].

On to `CCC1(c2ccc(N)cc2)CCC(=O)NC1=O` (configuration not stated), for which the parasite growth, % of DMSO control in experiment [3] worked out at 89%. Also, the parasite growth remaining, % of DMSO control (lower = more inhibition) in experiment [4] stood at 103%. The parasite growth, % of control (lower = inhibition) in experiment [5] was determined as 117%. In addition, in experiment [6], the growth, % of control was 101%. For the same compound, the efficacy in experiment [1] was -15.9% (inactive).

For `CC(C)c1cccc(C(C)C)c1O`, the parasite growth, % of DMSO control in experiment [3] came to 89.1%. In addition, the parasite growth remaining, % of DMSO control (lower = more inhibition) in experiment [4] stood at 102%. Besides, the parasite growth, % of control (lower = inhibition) in experiment [5] was found to be 85.1%. In experiment [6], this compound gave a growth, % of control of 103%. Moreover, the efficacy in experiment [1] is -18.5% (inactive). Besides, in experiment [2], the call was inactive.

In the case of `C[C@@H]1CC2=CC(=O)CC[C@@H]2[C@H]2CC[C@@]3(C)[C@@H](CC[C@]3(C)O)[C@@H]21`, the efficacy in experiment [1] is 24.6% (inactive). Moreover, in experiment [2], the outcome was inactive.
